An excerpt weighted towards active compounds, which were near 9.2% of everything screened.
HTT ATP protect: Huntington cell model cytoprotection by ATP luminescence; Potency, µM (series often up to 56.4 µM), hits mostly activators; 230,000 compounds, 0.14% hits; PC12 HTT-Q103 induced, cytoprotection, ATP luminescence, 40 h; active = well fitted curve in the direction sought with a large enough effect; inconclusive = small, poorly fitted or top-dose-only effect, or another doubt; inactive = no such curve, though single readings can be large; an effect the other way counts as inactive or inconclusive; also: nearly all actives have a fitted effect of over 45% in size
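Cells were plated at 1500 per well in phenol red-free DMEM with 5% equine and 5% calf serum. Tebufenozide (100 nM final) and compounds were added, then ATPlite reagent, and luminescence was read.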
HPGD block: HPGD (human) dehydrogenase inhibition. Potency, µM, usual class: inhibitors. purified HPGD, NADH fluorescence kinetic, PGE2 substrate. P15428. 150,000 compounds, 4.3% hits
Target sequence (P15428 whole entry, looked up): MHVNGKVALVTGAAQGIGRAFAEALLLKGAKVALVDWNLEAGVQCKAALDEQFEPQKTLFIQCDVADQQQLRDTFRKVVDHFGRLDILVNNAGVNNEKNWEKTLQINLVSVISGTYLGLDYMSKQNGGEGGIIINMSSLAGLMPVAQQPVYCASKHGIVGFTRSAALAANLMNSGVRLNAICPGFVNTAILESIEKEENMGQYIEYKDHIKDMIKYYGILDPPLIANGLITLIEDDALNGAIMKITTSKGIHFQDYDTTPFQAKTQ
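NADH formation kinetics: reaction with 30 uM PGE2 and 1 mM NAD+ (final), 20 nM enzyme, Tris-HCl pH 8 with Tween 20, after 15 min compound preincubation at room temperature. Fluorescence change, last versus first of five reads.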
Lamin A splicing: LMNA splicing modulation. HeLa LMNA splicing GFP/RFP minigene ratio, 48 h. Potency, µM (doses to about 46.1 µM), actives largely listed as inhibitors. 200,000 compounds, 0.01% hits. AID 1487; active = well fitted inhibition curve with a large enough effect in the signal ratio, with a control signal flat, not every such curve was filed as active; inconclusive = small, poorly fitted or top-dose-only effect, or effect the other way, or a change in a side signal; the % refers to the signal ratio
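S3 HeLa stable clones carrying a lamin A-EGFP splicing minigene plus DsRed2 were seeded at 600 cells/well in Opti-MEM with 2% FBS, pin-dosed and incubated 48 h at 37°C. Acumen cytometry (488 nm) gave the GFP/RFP total-intensity ratio.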
HTT aggregate: inhibitors of mutant huntingtin aggregate formation in PC12 cells; PC12 HttQ103-GFP aggregates, Acumen cytometry, 40 h; Potency, µM (highest dose often 46.1 µM), hits mostly inhibitors; 220,000 compounds, 1.1% hits; AID 1688; active = well fitted curve in the direction sought with a large enough effect; inconclusive = small, poorly fitted or top-dose-only effect, or another doubt; inactive = no such curve, though single readings can be large; an effect the other way counts as inactive or inconclusive; also: nearly all actives have a fitted effect of over 60% in size
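Huntingtin Q103 exon 1–GFP aggregates in induced PC12 cells (100 nM tebufenozide) were quantified by cytometry from lysates, with compounds dosed in titration.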
ALDH1A1 block: ALDH1A1 (human) enzyme inhibition | Purified ALDH1A1, NADH fluorescence, propionaldehyde substrate | P00352 | 220,000 compounds, 7.3% hits | Potency, µM (highest dose often 75.3 µM), hits mostly inhibitors
KDM4E inh: JMJD2E (human) inhibition | B2RXH2 | JMJD2E catalytic domain, FDH-coupled NADH fluorescence (FDH is formaldehyde dehydrogenase) | Potency, µM (series often up to 57.1 µM), usual class: inhibitors | 230,000 compounds, 1.6% hits | AID 2147; also: nearly all actives have a fitted effect of over 50% in size
Large screens that a line does not name were inactive. Unless noted, calls follow the shape of the dose curve; as a rule, active = well fitted inhibition curve with a large enough effect (not every such curve was filed as active); inconclusive = small, poorly fitted or top-dose-only effect, or another doubt; inactive = no such curve, though single readings can be large or run the other way.

Fc1ccccc1/C=C1\CCCC2=C1NC(=S)NC2c1ccccc1F (stereo not drawn)	Lamin A splicing inconclusive, HTT aggregate inconclusive, ALDH1A1 block 0.79µM, KDM4E inh inconclusive (no result: HPGD block)
Cc1ccc(NC(=O)NCc2ccc3c(c2)OCO3)cc1	none
CC1(C)CC(=O)C(C=Nc2ccc(N)cc2)=C(O)C1	ALDH1A1 block 11µM, KDM4E inh inconclusive (no result: HPGD block, Lamin A splicing)
O=C(CSc1nc2ccccc2s1)NC1CCCc2ccccc21 (stereo not drawn)	HPGD block 11µM, Lamin A splicing inconclusive, ALDH1A1 block inconclusive
COCCCN=C1NN=C(c2cc(C)n(Cc3ccccc3Cl)c2C)CS1	ALDH1A1 block 25.1µM, KDM4E inh inconclusive (no result: HPGD block, Lamin A splicing)
CC(C)c1cc(-c2n[nH]c(=S)n2Cc2ccccc2)cs1	HPGD block inconclusive, ALDH1A1 block 2µM, KDM4E inh inconclusive
Cc1nnc(SCC(=O)N2CCN(C(=O)c3ccco3)CC2)n1-c1ccccc1	ALDH1A1 block 28µM (no result: HPGD block, Lamin A splicing)
CCOC(=O)c1ccccc1NC(=O)CSc1nnnn1C1CCCCC1	Lamin A splicing inconclusive, ALDH1A1 block 3.55µM (no result: HPGD block)
CC12COC3(C(=O)Nc4ccc5ccccc5c4)CC1CCC32C (stereo not drawn)	none (no result: HPGD block)
Clc1ccc(OCCSCc2nc3ccccc3[nH]2)cc1	HPGD block inconclusive, Lamin A splicing inconclusive, HTT aggregate 7.08µM, ALDH1A1 block inconclusive
Cc1ccc(S(=O)(=O)N[C@H](C(=O)O)C(C)C)cc1	none (no result: Lamin A splicing, HTT aggregate, KDM4E inh)
COc1ccc(-c2nc3cnc(N4CCOCC4)nc3n(-c3ccccc3)c2=O)cc1	none (no result: HPGD block, HTT aggregate, KDM4E inh)
CCCCCCCC#Cc1ccccc1/C=N/S(=O)C(C)(C)C (stereo not drawn)	none (no result: HPGD block, Lamin A splicing, HTT aggregate, KDM4E inh)
COc1cccc(-n2nnnc2SCC(=O)Nc2cccc(NC(C)=O)c2)c1	Lamin A splicing inconclusive, ALDH1A1 block 7.08µM
CCC1=C(OC(=O)N(CC)CC)N2C(=O)OC(=NCC3CC3)[C@]2(C)[C@H]2C1=CC[C@H]1C(=O)N(c3ccccc3)C(=O)[C@H]12	none (no result: Lamin A splicing, HTT aggregate)
CC(C)NC(=O)c1c2c(nc3ccccc13)CCCC2	none
CC(C)N(CC#CCC1(O)c2ccccc2-c2ccccc21)CCO	ALDH1A1 block 20µM, KDM4E inh inconclusive
COc1cc([C@@H]2c3cc4c(cc3[C@@H](O[C@@H]3O[C@H]5CO[C@@H](C)O[C@@H]5[C@@H](O)[C@H]3O)[C@@H]3COC(=O)[C@@H]23)OCO4)cc(OC)c1O	none (no result: Lamin A splicing, HTT aggregate)
O=C(NC(=S)NNS(=O)(=O)c1ccc(Cl)cc1)c1cccnc1	ALDH1A1 block 7.94µM (no result: HTT ATP protect, HPGD block, Lamin A splicing, HTT aggregate)
COc1cccc(NC(=O)Cn2c(=O)n(CCC(=O)NC3CCN(Cc4ccccc4)CC3)c(=O)c3ccccc32)c1	none (no result: HPGD block, Lamin A splicing, ALDH1A1 block)
CC1(C)OC(C(O)(c2cc(C(F)(F)F)cc(C(F)(F)F)c2)c2cc(C(F)(F)F)cc(C(F)(F)F)c2)C(C(O)(c2cc(C(F)(F)F)cc(C(F)(F)F)c2)c2cc(C(F)(F)F)cc(C(F)(F)F)c2)O1 (stereo not drawn)	none (no result: HPGD block, Lamin A splicing, HTT aggregate, KDM4E inh)
CNC(=O)NC(=O)COC(=O)c1ccccc1OCc1ccccc1	none (no result: HPGD block)
O=C1c2ccccc2CC1Sc1nnc(-c2ccccn2)o1 (stereo not drawn)	HPGD block inconclusive, ALDH1A1 block 3.16µM
O=C(CSc1c(Cl)cccc1Cl)NC1CCCc2ccccc21 (stereo not drawn)	none
C=CCN1C(=O)/C(=C\c2ccc(OC(=O)c3ccco3)c(OC)c2)SC1=S	ALDH1A1 block 0.22µM (no result: HPGD block, Lamin A splicing)
Cc1ccccc1C(=O)Nc1nc2c(C)csc2c(=O)s1	KDM4E inh inconclusive (no result: HPGD block, Lamin A splicing, ALDH1A1 block)
CC(=O)CCS(=O)(=O)c1ccc(Oc2ccc(S(=O)(=O)CCC(C)=O)cc2)cc1	Lamin A splicing inconclusive, HTT aggregate inconclusive, ALDH1A1 block inconclusive
O=C1C=C(Nc2ccc(O)cc2)CC(c2ccco2)C1 (stereo not drawn)	HPGD block 22µM, Lamin A splicing inconclusive, ALDH1A1 block inconclusive
COC(=O)c1ccc(CSc2nc3c([nH]c4ccccc43)c(=O)n2-c2cccc(Cl)c2)o1	none (no result: HTT ATP protect, HPGD block, HTT aggregate, ALDH1A1 block, KDM4E inh)
O=C(NC(c1ccccc1)c1ccccc1)c1ccc(Br)o1	ALDH1A1 block 0.79µM
CCOC(=O)CSc1nc(N)c(C#N)c(-c2ccc(OC)cc2)c1C#N	ALDH1A1 block inconclusive, KDM4E inh inconclusive (no result: HPGD block)
O=C1CS/C(=N/N=C/c2cccs2)N1Cc1ccc(F)cc1	none (no result: HPGD block, Lamin A splicing, ALDH1A1 block)
